From paper PMC12440807

Molecular target: Transcription elongation factor SPT6 (UniProt Q7KZ85)
Test: cross-link between two proteins; cross-linking mass spectrometry

Listed as a hit, yes:
Transcription elongation factor SPT5, O00267
DNA-directed RNA polymerase II subunit RPB7, P62487
Transcription elongation factor SPT4, P63272
